The panel holds about 79,000 compounds, 15% with a hit somewhere; the sample as a whole holds those more often. Unmarked numbers belong to inactive results. Calls of active or inactive are those of the source. No stated cut-off is given here; in the data, active means growth inhibition above about 70%; inactive means the rest.
Experiment: NCI Yeast Anticancer Drug Screen. Data for the rad18 strain (AID 177)
Conditions: S. cerevisiae rad18 mutant growth inhibition; at 33.0 µM; stronger effect = higher value
How it was run: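 Vehicle-treated cultures served as the baseline for scoring compound-induced growth inhibition in DNA-repair-mutant yeast.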

SMILES	growth inhibition
O=CC=C(c1ccccc1)c1ccccc1	34%
FC(F)(F)c1nc2nc(Cl)c(Cl)nc2n1CCCN1CCOCC1	31%
BrCC[P+](c1ccccc1)(c1ccccc1)c1ccccc1	95% (active)
N#CSc1ccc(S(N)(=O)=O)cc1	28%
O=[N+]([O-])c1ccc2nc3ccccc3cc2c1	87% (active)
O=C(NC(Nc1ccc(F)c(Cl)c1)(C(F)(F)F)C(F)(F)F)C(C(F)(F)F)C(F)(F)F	83% (active)
O=C(/C=C\c1ccc(Cl)cc1Cl)c1cccs1	73% (active)
O=C(NCCCCNCCCNC(=O)c1cc(-c2ccccc2)nc2ccccc12)c1cc(-c2ccccc2)nc2ccccc12	89% (active)
NC(=NCc1ccccc1)N/N=C\c1ccnc2ccccc12	5%
COc1cc(C2C3=C(COC3=O)Oc3cc4c(cc32)OCO4)ccc1O (centres undefined)	32%
C#CCCCc1ccccc1	-28%
CCc1ccc(NS(=O)(=O)c2ccccc2)c([N+](=O)[O-])c1	43%
COc1ccc(C2c3cc4c(cc3OC(C)(O)C2C)OCO4)c(OC)c1 (centres undefined)	15%
COC(=O)c1ccc(CCC2=CC(=O)C(Br)=CC2=O)cc1	-25%
NNC(=O)CCc1ccc2ccc3ccccc3c2c1	38%
Cn1c2ccccc2c(=O)c2cc(NC(=O)CCCCC(=O)Nc3ccc4c(c3)c(=O)c3ccccc3n4C)ccc21	49%
CC(CC(C)(C)[N+](C)(C)C)[N+](C)(C)C (centres undefined)	15%
CC1CCN(CCC(=O)c2ccc(Cl)cc2)CC1	28%
CCCCCCCCCCCCCCC(C(=O)[O-])[n+]1ccccc1 (centres undefined)	81% (active)

SMILES	growth inhibition
CNC1C(OC2C(OC3C(O)C(O)C(N=C(N)N)C(O)C3N=C(N)N)OC(C)C2(O)CO)OC(CO)C(O)C1O (centres undefined)	35%
O=C(O)c1ccccc1-c1ccccc1C(=O)Nc1ccc2c(c1)Cc1ccccc1-2	49%
O=[N+]([O-])c1cccc2nc3ccccc3c(NCCCN3CCOCC3)c12	97% (active)
C=CC(C)(O)CCC1C(=C)C(O)CC2C(C)(C)CCCC12C (centres undefined)	49%
CN1c2ccc(Cl)cc2C(=O)NC1c1ccc([N+](=O)[O-])s1 (centres undefined)	96% (active)
[O-][n+]1c2ccc(O)cc2nc2ccc(Br)cc21	90% (active)
O=C1c2ccccc2-c2nc3ccccc3nc21	12%
CCCCN1C(=O)N(c2ccc(OCC)cc2)C2N(CCCC)C1C(C)(C)C2(C)C (centres undefined)	74% (active)
CO[C@H]1C[C@](C)(O)Cc2cc3c(c(O)c21)C(=O)c1c(O)cc2c(c1C3=O)O[C@@H]1O[C@@]2(C)[C@H](O)[C@@H](N(C)C)[C@@H]1O	-27%
COc1cc2c(cc1[N+](=O)[O-])C(=O)C(Br)(Br)CCC2	99% (active)
O=C1OC(CCl)CN1/N=C/c1ccc([N+](=O)[O-])o1 (centres undefined)	95% (active)
CN(C)CCOc1ccc2c(c1)C/C(=C/c1ncc([N+](=O)[O-])n1C)C2=O	94% (active)
CCCCCCCCCCCCCCCCCCN(C)CC(COP(=O)([O-])OCC[N+](C)(C)C)OC (centres undefined)	98% (active)
CC(C)c1ccccc1NC(=O)/C(Cl)=C(\Cl)C(=O)O	8%
O=[N+]([O-])C(=C(Sc1ccccc1)Sc1ccccc1)C(Cl)=C(Cl)Cl	76% (active)
C(=C\c1ccccc1)/COc1ccccc1C(N1CCOCC1)n1nc2ccccc2n1 (centres undefined)	86% (active)
O=C1C(Nc2ccccc2)=C(Oc2ccccc2)C(=O)c2ccccc21	14%
CCN(CC)CCN1C(=O)c2cccc3cc(OC)cc(c23)C1=O	-12%

Same assay, conditions: S. cerevisiae rad18 mutant growth inhibition; at 100.0 µM; stronger effect = higher value

SMILES	growth inhibition
O=CC=C(c1ccccc1)c1ccccc1	98% (active)
FC(F)(F)c1nc2nc(Cl)c(Cl)nc2n1CCCN1CCOCC1	43%
BrCC[P+](c1ccccc1)(c1ccccc1)c1ccccc1	95% (active)
N#CSc1ccc(S(N)(=O)=O)cc1	81% (active)
O=[N+]([O-])c1ccc2nc3ccccc3cc2c1	96% (active)
O=C(NC(Nc1ccc(F)c(Cl)c1)(C(F)(F)F)C(F)(F)F)C(C(F)(F)F)C(F)(F)F	92% (active)
O=C(/C=C\c1ccc(Cl)cc1Cl)c1cccs1	84% (active)
O=C(NCCCCNCCCNC(=O)c1cc(-c2ccccc2)nc2ccccc12)c1cc(-c2ccccc2)nc2ccccc12	91% (active)
NC(=NCc1ccccc1)N/N=C\c1ccnc2ccccc12	28%
COc1cc(C2C3=C(COC3=O)Oc3cc4c(cc32)OCO4)ccc1O (centres undefined)	80% (active)
C#CCCCc1ccccc1	65%
CCc1ccc(NS(=O)(=O)c2ccccc2)c([N+](=O)[O-])c1	87% (active)
COc1ccc(C2c3cc4c(cc3OC(C)(O)C2C)OCO4)c(OC)c1 (centres undefined)	97% (active)
COC(=O)c1ccc(CCC2=CC(=O)C(Br)=CC2=O)cc1	40%
NNC(=O)CCc1ccc2ccc3ccccc3c2c1	66%
Cn1c2ccccc2c(=O)c2cc(NC(=O)CCCCC(=O)Nc3ccc4c(c3)c(=O)c3ccccc3n4C)ccc21	79% (active)
CC(CC(C)(C)[N+](C)(C)C)[N+](C)(C)C (centres undefined)	20%
CC1CCN(CCC(=O)c2ccc(Cl)cc2)CC1	42%
CCCCCCCCCCCCCCC(C(=O)[O-])[n+]1ccccc1 (centres undefined)	97% (active)

SMILES	growth inhibition
CNC1C(OC2C(OC3C(O)C(O)C(N=C(N)N)C(O)C3N=C(N)N)OC(C)C2(O)CO)OC(CO)C(O)C1O (centres undefined)	-12%
O=C(O)c1ccccc1-c1ccccc1C(=O)Nc1ccc2c(c1)Cc1ccccc1-2	90% (active)
O=[N+]([O-])c1cccc2nc3ccccc3c(NCCCN3CCOCC3)c12	99% (active)
C=CC(C)(O)CCC1C(=C)C(O)CC2C(C)(C)CCCC12C (centres undefined)	80% (active)
CN1c2ccc(Cl)cc2C(=O)NC1c1ccc([N+](=O)[O-])s1 (centres undefined)	97% (active)
[O-][n+]1c2ccc(O)cc2nc2ccc(Br)cc21	90% (active)
O=C1c2ccccc2-c2nc3ccccc3nc21	58%
CCCCN1C(=O)N(c2ccc(OCC)cc2)C2N(CCCC)C1C(C)(C)C2(C)C (centres undefined)	93% (active)
CO[C@H]1C[C@](C)(O)Cc2cc3c(c(O)c21)C(=O)c1c(O)cc2c(c1C3=O)O[C@@H]1O[C@@]2(C)[C@H](O)[C@@H](N(C)C)[C@@H]1O	-18%
COc1cc2c(cc1[N+](=O)[O-])C(=O)C(Br)(Br)CCC2	95% (active)
O=C1OC(CCl)CN1/N=C/c1ccc([N+](=O)[O-])o1 (centres undefined)	96% (active)
CN(C)CCOc1ccc2c(c1)C/C(=C/c1ncc([N+](=O)[O-])n1C)C2=O	92% (active)
CCCCCCCCCCCCCCCCCCN(C)CC(COP(=O)([O-])OCC[N+](C)(C)C)OC (centres undefined)	98% (active)
CC(C)c1ccccc1NC(=O)/C(Cl)=C(\Cl)C(=O)O	98% (active)
O=[N+]([O-])C(=C(Sc1ccccc1)Sc1ccccc1)C(Cl)=C(Cl)Cl	74% (active)
C(=C\c1ccccc1)/COc1ccccc1C(N1CCOCC1)n1nc2ccccc2n1 (centres undefined)	98% (active)
O=C1C(Nc2ccccc2)=C(Oc2ccccc2)C(=O)c2ccccc21	1%
CCN(CC)CCN1C(=O)c2cccc3cc(OC)cc(c23)C1=O	12%

Reference: PubChem BioAssay (NCI)
